# From PubChem
# Rev-erbA mod – modulators of Rev-erb alpha DNA binding, primary screen, biochemical, FITC-DNA, fluorescence polarization, uHTS. Nuclear receptor subfamily 1 group D member 1 (Homo sapiens), P20393. Rev-erbα–FITC-DNA binding, 90 min. activity, % at 10 µM. 370,000 compounds, 0.79% hits;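 active means activity above about 14%, limit read from the data; passing the limit was not always enough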;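 further: 0% = DMSO wells with 35 nM protein and 100% = DMSO wells with 750 nM protein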
# Target sequence (P20393 whole entry, looked up): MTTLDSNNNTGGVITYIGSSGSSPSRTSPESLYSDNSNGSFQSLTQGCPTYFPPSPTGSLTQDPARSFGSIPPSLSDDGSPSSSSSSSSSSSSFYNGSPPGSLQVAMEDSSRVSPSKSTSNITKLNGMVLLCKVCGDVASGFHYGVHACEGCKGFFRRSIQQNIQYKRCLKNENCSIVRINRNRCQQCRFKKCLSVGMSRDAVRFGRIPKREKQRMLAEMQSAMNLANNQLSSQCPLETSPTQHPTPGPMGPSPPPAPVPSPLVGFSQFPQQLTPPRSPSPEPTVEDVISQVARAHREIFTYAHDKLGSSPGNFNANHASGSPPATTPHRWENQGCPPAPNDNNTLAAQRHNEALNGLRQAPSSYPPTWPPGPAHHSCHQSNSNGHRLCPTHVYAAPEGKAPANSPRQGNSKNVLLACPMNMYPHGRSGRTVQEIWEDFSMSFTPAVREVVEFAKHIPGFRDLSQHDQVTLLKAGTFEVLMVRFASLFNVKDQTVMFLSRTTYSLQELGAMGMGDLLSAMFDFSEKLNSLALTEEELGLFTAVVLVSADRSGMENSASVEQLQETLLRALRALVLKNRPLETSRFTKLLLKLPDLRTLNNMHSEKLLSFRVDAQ
# DAX1 inh-1 – DAX1 (NR0B1) inhibitors on StAR promoter, primary screen, cell-based, luminescence, SF-1 (NR5A1), full-length DAX-1; HEK293T StAR-luciferase reporter, SF-1/DAX-1 repression relief; inhibition, % at 6.8 µM; 370,000 compounds, 1.1% hits;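 active means inhibition above the mean over all tested compounds plus 3 SD, cut at about 3.6% in these data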;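 further: 0% = DAX-1 cells with DMSO and 100% = cells lacking DAX-1 with DMSO; higher inhibition means more luminescence from relief of DAX-1 repression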
# hcDAF-12 act – H. contortus DAF-12 nuclear receptor activators, primary screen, cell-based, luminescence, HEK293, lit1-tk-luc reporter; 370,000 compounds, 1.4% hits; activation, % at 6.8 µM; HEK293 hcDAF-12 lit1-tk-luc reporter; 0% DMSO, 100% Δ7-dafachronic acid;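 active means activation above the mean of all tested compounds plus 3 SD, cut at about 5.5% in these data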;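 further: 100% = response to 3 µM Δ7-dafachronic acid high control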
# DAX1 inh-2 – DAX1 (NR0B1) inhibitors, primary screen, cell-based, HEK293, Gal4-DAX1, luciferase luminescence; Nuclear receptor subfamily 0 group B member 1 (Homo sapiens), P51843; HEK293 Gal4-DAX1 luciferase reporter; inhibition, % at 6.75 µM; 340,000 compounds, 0.99% hits; AID 504766, 2011;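 active means inhibition above the mean over all tested compounds plus 3 SD, cut at about 4.2% in these data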;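 further: 0% = DAX1-transfected cells with DMSO and 100% = empty-vector control cells with DMSO; inhibition shows as a rise in luminescence from relieved DAX1 repression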
# hgDAF12 agonist – H. glycines DAF-12 receptor agonists, primary screen, cell-based, luminescence, HEK293, GAL4 fusion, UAS-luciferase; Nuclear hormone receptor DAF-12 (Heterodera glycines), GAL4 fusion; HEK293 GAL4-hgDAF12 UAS-luciferase reporter, agonist luminescence; normalized to butyrate control; activation, % at 6.8 µM; 370,000 compounds, 1.8% hits; AID 687014, 2013;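 active means activation above a cutoff set at the mean of all screened compounds plus 3 SD, cut at about 10% in these data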;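 further: 0% = DMSO wells and 100% = sodium butyrate wells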
# ssDAF-12 act – S. stercoralis DAF-12 nuclear receptor activators, primary screen, cell-based, luminescence, HEK293, GRIP1 co-expression, lit1-tk-luc; activation, % at 6.8 µM; HEK293 ssDAF-12/GRIP1 lit1-tk-luc reporter; % of 3 µM dafachronic acid response; 370,000 compounds, 1% hits;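 active means activation above the mean over all tested compounds plus 3 SD, cut at about 0.9% in these data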;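 further: 0% = DMSO-only wells and 100% = 3 µM delta7-dafachronic acid wells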
# DAX1 conf – DAX1 (NR0B1) inhibitors relieving SF-1 repression, confirmation, cell-based, luminescence, HEK293T, full-length DAX-1, SF-1 activated StAR promoter; inhibition, % at 6.8 µM; HEK293T StAR-promoter luciferase reporter, SF-1/DAX-1 repression; shares compounds with DAX1 inh-1; 2,400 compounds, 87% hits;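 active means inhibition above the average of every tested compound plus 3 SD, cut at about 3.8% in these data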;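 further: 0% = DAX-1 cells with DMSO and 100% = no DAX-1 control cells with DMSO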
# SF1 AF2mut Luc – StAR reporter signal changes without DAX1, counter-screen for DAX1 inhibitor project, cell-based, luminescence, AF-2 mutant SF-1, transactivation. shares compounds with DAX1 inh-1. HEK293 StAR-luciferase, SF-1 AF2 mutant. inhibition, % at 6.8 µM. 2,400 compounds, 78% hits. AID 652136, 2013;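 active means inhibition above the mean of all tested compounds plus 3 SD, cut at about 3% in these data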;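 further: 0% = DAX-1 transfected cells with DMSO and 100% = cells without DAX-1 with DMSO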
# LXR ag – LXR agonists, Gal4 luciferase reporter, confirmation, counter-screen for hcDAF-12 agonist project, cell-based, luminescence, HEK293, H. contortus campaign | activation, % at 6.8 µM | AID 743027, 2013 | 3,400 tested, under 10 active | shares compounds with hcDAF-12 act | HEK293 Gal4-LXR tk-luc reporter, 24 h; normalized: DMSO 0%, positive control 100%;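 active means mean percent activation of the reporter above a cutoff set as the average over tested compounds plus their standard deviation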
# hcDAF12 conf – H. contortus DAF-12 receptor agonists, confirmation, cell-based, luminescence, HEK293, lit1-tk-luc, triplicate | activation, % at 6.8 µM | HEK293 hcDAF-12 lit1-tk-luc reporter; % of Δ7-dafachronic acid response | 3,400 compounds, 61% hits | shares compounds with hcDAF-12 act;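 active means mean activation across triplicate tests above the threshold derived from the earlier primary screen, cut at about 5.5% in these data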;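 further: 0% = DMSO only wells and 100% = 3 µM Δ7-dafachronic acid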
# Numbers without * were called inactive; x = no result shown. This is a sample that favours compounds with a hit; in the whole collection about 4.8% have one here.
SMILES,Rev-erbA mod,DAX1 inh-1,hcDAF-12 act,DAX1 inh-2,hgDAF12 agonist,ssDAF-12 act,DAX1 conf,SF1 AF2mut Luc,LXR ag,hcDAF12 conf
Nc1ccccc1C=C1Cc2ccccc2C1=O,-4,7.7*,13*,3,22*,3.2*,17*,7.4*,1,11*
N#Cc1ccc(Cn2ccc3ccc(-c4ccc5ccn(C(=O)c6ccccc6)c5c4)cc32)cc1,5,-2,-2,x,2,-1,x,x,x,x
COc1ccc(C(=O)N/N=C\c2ccoc2)cc1,-1,0,-1,0,5,-1,x,x,x,x
C=CCN(CC#CC(=C)C)Cc1ccc(OC)cc1OC,-4,-1,-1,x,4,-1,x,x,x,x
CC(C)Cc1cc(C(=O)Nc2ccc3c(c2)OCO3)no1,-1,7.3*,7.5*,2,13*,1.5*,14*,7.2*,1,4
CC(C)Oc1cccc(C(=O)Nc2ccc(Br)cc2F)c1,-1,6.6*,7.4*,4.7*,17*,0,15*,8.4*,1,4
COc1ccc(N=CC2=C(O)c3ccccc3C2=O)cc1,-18,6.0*,13*,-2,11*,1.1*,3,-1,1,6.1*
COC(=O)c1ccc2nc(-c3ccc(C)cc3)c(Cc3ccccc3)n2c1,3,1,0,x,5,0,x,x,x,x
CC(C)(C)c1ccc(Nc2n[nH]c3ccccc23)cc1,-2,11*,13*,x,28*,2.9*,12*,4.6*,2,20*
CNC(=O)N/N=C(\N)c1ccccn1,-9,0,-2,-1,0,-1,x,x,x,x
O=C(N/N=C/c1ccccc1Cl)c1n[nH]c2c1CCCC2,0,5.1*,6.6*,-1,16*,1,1,-2,1,4
COc1ccc2oc(C(=O)Nc3ccccn3)c(C)c2c1,-5,13*,18*,0,21*,1.1*,12*,6.1*,2,18*
Clc1ccc(-c2cn3c(n2)-c2ccccc2C3)cc1Cl,0,5.9*,17*,2,20*,2.0*,9.2*,6.4*,2,15*
Cc1ccc(C(=O)Nc2ccc3c(c2)ncn3C)cc1,1,3,4,2,9,0,x,x,x,x
COc1ccc(-c2cc3ccccc3n2CC(O)Cn2nc(C)cc2C)cc1 (stereo not given),-2,-1,0,-1,-1,-1,x,x,x,x
Cc1ccc(S(=O)(=O)/N=C/N(C)C)cc1,-2,0,1,1,0,-1,x,x,x,x
Clc1ccccc1OCc1nc(-c2ccccn2)no1,0,5.7*,6.6*,1,11*,1,14*,6.6*,1,7.8*
COc1ccc(CN(C)C(C#Cc2ccccc2)Cc2ccccc2)c(OC)c1 (stereo not given),2,0,-2,x,-1,-1,x,x,x,x
CC(C)(C)NC(=O)C(c1cc2ccccc2o1)n1c(-c2ccc(-c3ccccc3)cc2)nc2ccccc21 (stereo not given),-2,10*,21*,x,25*,4.8*,13*,9.6*,2,25*
Nc1[nH]c2cc(C(F)(F)F)ccc2c1C(=O)N1CCN(CCc2ccccc2)CC1,-1,0,4,x,0,1,x,x,x,x
O=C(Nc1ccc([N+](=O)[O-])cc1)C(=O)Nc1cccc(C(=O)O)c1,-6,5.4*,11*,-7,13*,2.7*,12*,8.5*,2,25*
O=C(N/N=C/c1c[nH]c2ccccc12)c1ccn(Cc2ccc(Cl)cc2Cl)n1,1,-1,4,1,-2,0,x,x,x,x
CCCCCCn1c(-c2ccc(Cl)cc2Cl)csc1=Nc1ccccc1,2,0,0,x,2,0,x,x,x,x
CCN(Cc1ccncc1)C(=S)Nc1ccccc1,-2,-1,-1,-1,-3,-2,x,x,x,x
Clc1ccc(-c2nc3c4ccccc4ccn3c2Cc2ccccc2)cc1,3,2,3,2,5,0,x,x,x,x
CCc1ccc(NC(=O)c2noc3c2CCC3)cc1,-11,5.7*,9.3*,-2,12*,1.4*,21*,7.9*,2,14*
Cc1cc(C)c2c(N)c(C(=O)c3ccccc3)oc2n1,-1,-1,0,1,0,-1,x,x,x,x
Cc1cccc(OCC(=O)Nc2nccs2)c1C,5,12*,8.6*,2,12*,1,13*,8.0*,1,6.4*
Cc1ccc2oc(C(=O)NCCC3CCCCO3)c(C)c2c1 (stereo not given),-3,10*,8.5*,1,13*,0,7.5*,4.2*,2,14*
